SMILES strings stand for the structures. The list shows a part of the results. Records with an inconclusive call do not appear. Active and inactive are the calls of the source. The call rests on the fitted dose curve; in most records, active means well fitted curve in the direction sought with a large enough effect; inconclusive means small, poorly fitted or top-dose-only effect, or another doubt; inactive means no such curve, though single readings can be large or run the other way.

Glutathione reductase, mitochondrial (Homo sapiens), sequence (P00390 whole entry, looked up): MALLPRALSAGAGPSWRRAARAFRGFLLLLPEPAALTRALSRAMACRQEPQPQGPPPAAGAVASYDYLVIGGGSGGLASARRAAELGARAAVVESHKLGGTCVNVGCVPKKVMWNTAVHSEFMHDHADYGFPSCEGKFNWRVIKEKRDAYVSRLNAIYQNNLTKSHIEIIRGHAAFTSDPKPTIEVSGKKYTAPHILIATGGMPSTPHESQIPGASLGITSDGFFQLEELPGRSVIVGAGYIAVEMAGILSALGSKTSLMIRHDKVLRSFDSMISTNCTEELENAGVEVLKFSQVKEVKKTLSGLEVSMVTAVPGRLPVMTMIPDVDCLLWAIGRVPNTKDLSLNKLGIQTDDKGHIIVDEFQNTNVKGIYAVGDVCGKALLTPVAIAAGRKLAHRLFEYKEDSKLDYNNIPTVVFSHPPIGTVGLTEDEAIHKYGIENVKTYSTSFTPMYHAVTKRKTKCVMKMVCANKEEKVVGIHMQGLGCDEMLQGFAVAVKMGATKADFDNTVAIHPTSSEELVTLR

This assay has as its target Glutathione reductase, mitochondrial (Homo sapiens) (UniProt P00390). The assay can be described thus: qHTS Assay for Inhibitors of Mammalian Selenoprotein Thioredoxin Reductase 1 (TrxR1): Counterassay in Glutathione Reductase (GR). The following applies: purified GR, DTNB reduction absorbance 405 nm kinetic; series mostly up to 57.1 µM. The source says: The selenoprotein thioredoxin reductase (TrxR; EC 1.8.1.9) is a FAD containing homodimeric pyridine nucleotide-disulfide oxidoreductase with many cellular roles. Together with NADPH and its prime substrate thioredoxin (Trx), the enzyme forms the core of the Trx system. The mammalian Trx system exerts a wide spectrum of functions including redox regulation, antioxidant defense, regulation of transcription factors as well as support of cell growth and replication. Many of these functions involve the reduction of Trx, which may subsequently reduce a number of different substrates including ribonucleotide reductase, peroxiredoxins or NFkB. Mammalian TrxR itself also has a broad substrate specificity, reducing both protein and non-protein substrates, including low molecular weight compounds such as dehydroascorbate, lipoic acid, ubiquinone, and juglone. In addition, several drugs in clinical use for anticancer treatment are indeed known to target TrxR1. This assay is counterassay using a yeast glutathione reductase (GR) assay. The desired outcome is inactivity in this assay. NIH Molecular Libraries Probe Production Network [MLPCN] NIH Chemical Genomics Center [NCGC] MLPCN Grant: MH090846 Assay Provider: Elias Arner, Karolinska Institute
Three microliters of reagents (100 microM NADPH and 60 nM hGR or 100 microM NADPH as no-enzyme control) was dispensed into 1,536-well black clear-bottomed plates (Buffer: 0.1 M potassium phosphate, pH 7.4/10 mM EDTA, 0.01 % Tween-20). Compounds (23nl) was transferred via Kalypsys pin tool equipped with 1536-pin array. The plates were incubated for 15 min at room temperature, and 1microl aliquot of 500 microM NADPH was added, immediately followed by a 1 microl aliquot of 15 mM DTNB (3 mM final concentration) to start the reaction. The plate was transferred to a ViewLux high-throughput CCD imager (Perkin-Elmer, Wellesley, MA) where kinetic measurements (one read per 5 min for 6 reads, total time 25 min) of the TNB absorbance was acquired using a 405 excitation filter.
In general terms: Quantitative high-throughput screening tests each substance at several concentrations.
With `Cc1ccccc1-c1nc(CS(=O)(=O)CC(=O)N2CCc3ccccc3C2)c(C)o1`, the compound was classed as inactive.

As for `O=C(/C=C/c1ccco1)Nc1cccc(-c2nc3ccccc3[nH]2)c1`, the compound was classed as inactive.

Take `CC1CCN(C(=O)c2ccc(S(=O)(=O)Cc3cc(F)ccc3F)c([N+](=O)[O-])c2)CC1`: the call was inactive.

These data come from PubChem BioAssay AID652020 (National Center for Advancing Translational Sciences (NCATS), 2013).
